Compounds with a hit are over-represented: about 27% of the library has one in this group of screens.
CYP2C9 activ: CYP2C9 (human) activation. recombinant CYP2C9, luciferin-H conversion, luminescence; active compounds read high; factor 1 = untreated enzyme, 0 = blocked. activation factor at 5 µM. 1.4% of 96,000 active;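 active = activation factor of 2 or more for CYP2C9 at a 5 µM dose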;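 also: 0 = sulfaphenazole-blocked wells and 1 = vehicle-only wells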
Target sequence (P11712 whole entry, looked up): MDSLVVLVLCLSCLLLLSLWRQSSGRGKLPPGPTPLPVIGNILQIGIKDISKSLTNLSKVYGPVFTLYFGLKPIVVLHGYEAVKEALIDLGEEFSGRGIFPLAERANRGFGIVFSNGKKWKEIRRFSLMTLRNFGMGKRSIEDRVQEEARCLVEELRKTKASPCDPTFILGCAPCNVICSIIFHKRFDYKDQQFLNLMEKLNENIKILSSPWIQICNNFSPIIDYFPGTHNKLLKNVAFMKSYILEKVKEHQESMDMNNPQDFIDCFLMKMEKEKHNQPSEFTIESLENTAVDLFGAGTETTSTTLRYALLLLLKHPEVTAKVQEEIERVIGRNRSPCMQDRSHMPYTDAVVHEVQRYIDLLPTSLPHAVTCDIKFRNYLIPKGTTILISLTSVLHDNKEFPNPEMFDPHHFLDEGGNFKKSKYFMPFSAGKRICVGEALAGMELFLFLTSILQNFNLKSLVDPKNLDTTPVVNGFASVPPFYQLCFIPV
CYP2C19 activ: cytochrome P450 2C19 (human) activation | AID 1025 | recombinant CYP2C19, luciferin-H EGE luminescence; active compounds read high; 0 = fully inhibited enzyme, 1 = untreated enzyme | activation factor at 5 µM | 96,000 tested, under 10 active;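 active = activation factor of at least 2 at 5 µM in the primary screen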;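 also: 0 = wells with 2.5 mM tranylcypromine and 1 = vehicle-only wells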
CYP2C19 inh: human CYP2C19 inhibition; P33261; CYP2C19 Supersomes, luciferin-H EGE luminescence, 30 min; inhibition, % at 5 µM; 21% of 96,000 active; AID 778;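 active = CYP2C19 inhibition above a set limit at 5 µM in the primary screen, cut at about 50% in these data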;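 also: plate controls were negative control wells for no effect and 2.5 mM tranylcypromine positive control for full effect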
CYP2C9 inh: inhibitors of human CYP2C9; 20% of 96,000 active; inhibition, % at 5 µM; P11712; AID 777; CYP2C9 Supersomes, luciferin-H conversion, luminescence;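 active = blocking of liver enzyme CYP2C9 beyond about 50% at 5 µM, limit read from the data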
Cav3 T inh: human Cav3.2 channel inhibition, primary screen. O95180. Cav3.2-expressing cells, Fluo-4 calcium fluorescence FDSS; active compounds read low. B-score at 10 µM. 4% of 100,000 active;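 active = single-dose well whose peak fluorescence ratio is a statistical outlier from its plate by either plate-standardised score or position-corrected B-score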
* = called active by the depositor; / = no result given.

SMILES	CYP2C9 activ	CYP2C19 activ	CYP2C19 inh	CYP2C9 inh	Cav3 T inh
CCC(=O)OC1(C#CCOc2ccc(OC)cc2)CCN(C)CC1	1.1	0.3	66*	-9	1.2
O=C(Nc1nc2c(s1)C(=O)CCC2)c1ccccc1	0.5	0.6	41	53*	-0.3
CCC(=O)Nc1nnc(C(C)(C)C)s1	1	1	-1	-4	1.5
COc1ccc(S(=O)(=O)N2CCCC2C(=O)Nc2nccs2)cc1 (stereo not given)	0.8	1	0	23	/
Cc1cc(C)c2c(c1)NC(=O)C2(O)CC(=O)c1cccs1 (stereo not given)	1.3	0.5	54*	-32	0.18
O=C(CCc1ccccc1)NC(NC(=S)Nc1ccc(Br)cc1)C(Cl)(Cl)Cl (stereo not given)	0	0.7	30	97*	0.21
Nc1nc(SCC(=O)C23CC4CC(CC(C4)C2)C3)n[nH]1	0.5	0.6	45	53*	-1.3
CCOC(=O)C1=C(C)Nc2nnnn2C1c1ccccc1Cl (stereo not given)	/	/	/	/	0.018
O=C(CCCCCN1C(=O)c2ccccc2C1=O)Nc1ccccc1	0.4	0.4	64*	58*	0.26
Cc1cc(C)cc(NS(=O)(=O)c2ccc3c(c2)c(=O)n(C)c(=O)n3C)c1	0.7	1	-2	32	-2.9
N#CC1(C#N)C2=C(CCCC2)NC(c2ccccc2)C1(C#N)C#N (stereo not given)	0.6	0.9	15	40	-1.3
COc1cc2c(cc1OC)C(C)N(C(=O)c1cc3ccccc3o1)CC2 (stereo not given)	0.7	0.6	42	33	-0.49
CCn1cc(Br)c(C(=O)Nc2cccc(SC)c2)n1	0.6	0.2	81*	38	-0.81
Cc1ccc(S(=O)(=O)N(C)c2ccc(OCC(=O)OCc3c(C)noc3C)cc2)cc1	0.2	0.2	79*	75*	-0.14
COc1ccc(C2=CC(=O)OC3(CCCC3)O2)cc1	0.8	0.6	36	16	0.014
Cc1ccc(-n2c(SCC(=O)Nc3cc(C)on3)nc3c(c2=O)SC(C)C3)cc1 (stereo not given)	0.7	0.8	18	34	0.53
CCn1c(=O)c2cc(C(=O)Nc3cc(C)on3)sc2c2ccccc21	2.1*	1	-4	-113	/
O=C(CCC(=O)c1ccccc1)Nc1cccnc1	0.5	0.6	43	46	0.44
N=C1C(c2ccccc2)=C(O)C2CCc3ccccc3N12 (stereo not given)	1.2	1.2	-20	-18	-0.4
CC(=O)C(C)Oc1cc(C)cc2oc(=O)c(C)c(C)c12 (stereo not given)	0.4	0.7	28	57*	1.3
COC(=O)c1[nH]c2c(c1C)C(=O)CC(c1cccs1)C2 (stereo not given)	0.6	0.6	44	38	-1.3
Cc1ccccc1-c1noc(-c2ccccc2F)n1	1.1	1.1	-14	-10	0.36
CCN(CC)c1ccc(NC(=O)C(C)C)cc1	0.9	1	2	9	-0.44
COc1ccccc1NC(=O)c1ccc(-n2cccn2)nc1	2*	0.9	7	-97	-0.38
COCON1C(=O)CN(C(C)=O)C1c1ccc(Cl)cc1Cl (stereo not given)	1	0.7	34	-2	/
SMILES	CYP2C9 activ	CYP2C19 activ	CYP2C19 inh	CYP2C9 inh	Cav3 T inh
Cc1ccc(C)c(C(=O)CSc2nnnn2C(C)C)c1	0.6	0.3	66*	38	-2
COCCOC(=O)c1c(C)oc2ccc(OC(=O)c3cccs3)cc12	0	0.3	71*	98*	0.22
Cc1ccccc1NS(=O)(=O)c1cc(C(=O)Nc2cccc(N(C)S(C)(=O)=O)c2)ccc1C	0.2	0.6	38	78*	-3
O=C(CSc1nc2ccccc2c(=O)n1-c1ccccc1)NCc1ccc2c(c1)OCO2	0.8	0.8	19	18	0.55
COc1ccc(S(=O)(=O)NC(CC(=O)NCCc2ccc(OC)c(OC)c2)c2ccco2)cc1 (stereo not given)	0.9	1	2	10	/
c1ccc(OCCSc2nnnn2C2CCCCC2)cc1	0.2	0.3	68*	82*	/
CCCCOc1ccccc1Cn1c(=O)oc2ccc(C)cc21	0.1	0.1	87*	88*	-1.8
CCOC(=O)C1=C(C)N=C2c3ccccc3C(=O)C2C1c1ccc(C)cc1 (stereo not given)	0.3	0.8	24	69*	0.7
O=C(NC12CC3CC(CC(C3)C1)C2)c1ccccc1O	0.7	0.7	29	28	-2.7
Cn1c(SCC(=O)Nc2ccc(F)cc2F)nnc1-c1cccnc1	0.8	0.9	12	19	0.27
CCOC(=O)COc1ccc(CCNC(C)=O)cc1	2.1*	1.1	-13	-111	0.22
O=C(NCCCN1CCOCC1)c1cc(-c2ccccc2)on1	1.1	0.9	14	-11	-0.088
O=C(NCCc1c[nH]c2ccccc12)c1cnc2sccn2c1=O	2.5*	0.1	89*	-152	0.31
CCCCCC(=O)NC(NC(=S)Nc1ccc(S(N)(=O)=O)cc1)C(Cl)(Cl)Cl (stereo not given)	0.1	0.4	60*	93*	1.7
NC(=O)C1CCN(C(=O)CN2CCc3ccccc32)CC1	1	0.9	11	0	0.002
COC(=O)c1ccccc1NC(=O)CSCC(=O)Nc1ccccc1	0.7	0.5	53*	34	0.7
COc1ccc(-c2nc(CSCC(=O)NC3CCCc4ccccc43)c(C)o2)cc1OC (stereo not given)	0.3	0.4	61*	66*	-3.3
CS(=O)(=O)N(CC(=O)N1CCCCC1)C1CCCCC1	0.9	0.7	32	6	0.071
CCNS(=O)(=O)c1ccc(S(=O)(=O)N(Cc2ccccn2)C2CCCCC2)cc1	1.3	0.8	22	-31	-0.81
CCOc1cc(CNc2ccccc2)cc(Br)c1OCc1ccc(F)cc1	0.5	0.7	33	51*	-2.3
O=C(NCc1ccccc1)N1CCC(n2cnc3cc(F)ccc32)CC1	0.9	1	-2	11	0.65
COC(=O)C1=C(O)/C(=C\c2ccc(O)c(OC)c2)N=C1C	0.8	0.8	15	23	-0.6
CC(C)Nc1ccc(C(CC(N)=O)NC(=O)Cc2ccc(Cl)cc2)cc1[N+](=O)[O-] (stereo not given)	/	/	/	/	-0.023
COCCSc1nnc(NC(=O)C2CCCCC2)s1	0.8	0.7	26	24	1.5
CS(=O)(=O)Nc1ccccc1C(=O)Nc1ccc2c(c1)OCCO2	0.3	0.9	11	73*	-0.19
C=CCn1c(=O)c2ccccc2n2c(SCc3nc4ccccc4s3)nnc12	0.6	0.4	62*	37	0.62
CCOC(=O)CN1C(=O)C(Sc2n[nH]c(-c3cccc(C)c3)n2)CCc2ccccc21 (stereo not given)	0.2	0.4	57*	85*	-3
CCN(Cc1ccccc1)S(=O)(=O)c1ccc(C(=O)Nc2nnc(C3CC3)o2)cc1	0.1	1	2	88*	-5.6*
CCOC(=O)/C=C1\SCC(=O)N1CC(=O)Nc1ccc(C(C)C)cc1	0.8	0.6	36	22	-3.8*
Cc1cc(NC(=O)CSc2nc3ccccc3c(=O)n2C2CCCC2)no1	0.7	0.9	8	33	-0.8

High-throughput results (PubChem BioAssay)
